Assay results from PubChem BioAssay (NCI).
About 83,000 compounds went through this panel and 20% of them were active in at least one assay; those are over-represented in the sample as a whole.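 Values shown are percent growth following 48 h exposure of cells in 96-well plates to a single concentration of compound; below 10 was considered active.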 The source made the active and inactive calls.

Test system: COLO 205 colon
Test: NCI-60 one-dose screen, 48 h (100 = growth as untreated, 0 = no growth, -100 = all killed)
Conditions: 10 µM unless noted

Compound | growth
CCn1c(Cc2ccccc2Nc2c(Cl)cccc2Cl)nnc1SCC(=O)Nc1cccc(OC)c1 | 96.4% (inactive)
COc1ccc2nc(C)cc(Sc3nc4ccccc4s3)c2c1 | 33.7% (inactive)
COc1cnc2c(c1)C(=O)c1c-2n(CCCN2CCN(C)CC2)c(=O)c2cc(Cl)ccc12 | 31.3% (inactive)
c1cn2cc(-c3ccc4ncn(C5CCCCC5)c4c3)nc(-c3ccc4c(c3)ncn4C3CCCCC3)c2n1 | -64.4% (active)
CN1C(=O)N(C)C2C1NN=c1s/c(=C\c3ccc(C(F)(F)F)cc3)c(=O)n12 (stereo unspecified) | -0.525% (active)
CN1C(=O)N(C)C2C1NN=c1s/c(=C\c3ccsc3)c(=O)n12 (stereo unspecified) | 41.1% (inactive)
C/C(=N\Nc1ccc([N+](=O)[O-])cn1)c1ccc(N)cc1 | 104% (inactive)
COc1ccccc1/C=N\Nc1ccc([N+](=O)[O-])cn1 | 102% (inactive)
CCCCCCCCCCCCCCCCCC(=O)[O][Sn]([CH2]CCC)([CH2]CCC)[CH2]CCC | -80.9% (active)
C[C@H](NC(=O)c1snnc1C1CC1)c1c(F)cccc1Cl | 219% (inactive)
CC(C)c1cccc(C#N)c1 | 115% (inactive)
CN1C(=O)N(C)C2C1NN=c1s/c(=C\c3ccc(Br)cc3)c(=O)n12 (stereo unspecified) | 0.786% (active)
O=C1SCN(Cc2ccccc2)CN1Cc1ccccc1 | 116% (inactive)
C[N+](C)(C)CC(=O)N/N=C\c1ccco1 | 107% (inactive)
COc1cc(C2CC(c3ccc(Cl)cc3)=NN2C(C)=O)ccc1Oc1nc2c(c(=O)n(C)c(=O)n2C)n1C (stereo unspecified) | 102% (inactive)
CCN1CCN(Cc2ccc(NC(=O)Nc3ccc(-n4ccc5c(NC(=O)c6ccccc6)nccc54)cc3)cc2C(F)(F)F)CC1 | -87.5% (active)
Nc1nc(N)c2cc(NCc3ccc(Cl)c(Cl)c3)ccc2n1 | -90.7% (active)
O=c1oc2ccccc2cc1-c1cc(-c2ccc(-c3cc(-c4cc5ccccc5oc4=O)nc(-c4cc5ccccc5oc4=O)c3)cc2)cc(-c2cc3ccccc3oc2=O)n1 | 103% (inactive)
C=C1C(=O)O[C@H]2[C@H]1CC/C(COC(=O)N[C@@H](Cc1c[nH]c3ccccc13)C(=O)OC)=C\CC[C@@]1(C)O[C@@H]21 | -69.2% (active)

Compound | growth
COc1cc(OC)c(Cl)cc1N | 115% (inactive)
COC(=O)c1ccc2c(c1)nc(-c1cc3ccccc3[nH]c1=O)n2-c1cc(C(C)(C)C)[nH]n1 | 71.6% (inactive)
Fc1ccc(-c2nc(-c3ccc(-c4nc5ccc(F)cc5[nH]4)cc3)no2)cc1 | 71.6% (inactive)
CCCC(CCC)(C(N)=O)C(=O)O | 106% (inactive)
CNC(=O)OC1C(O[C@H]2C[C@H]3[C@@H]4CC=C5C[C@@H](O)CC[C@]5(C)[C@H]4CC[C@]3(C)[C@H]2[C@H](C)C(=O)CCC(C)C)OCC(O)C1OC1OCC(O)C(O)C1OC(=O)c1ccc(OC)cc1 (stereo partly specified) | -42.8% (active)
CC(=O)O[C@@H]1CC2C(C)(C)CCCC2(C)C2=C1C(=O)C(C(C)C)=CC2=O (stereo partly specified) | -50.8% (active)
CC(=O)Oc1c(Cl)c(Cl)c(Cl)c(Cl)c1Cl | 106% (inactive)
Oc1c(C(Nc2ccccc2Br)c2ccccc2)ccc2cccnc12 (stereo unspecified) | 32.4% (inactive)
O=C1C(Cl)=C(Nc2cccc3ccccc23)C(=O)c2ccccc21 | 88.9% (inactive)
Nc1c(C(=O)Nc2ccccc2)sc2nc3c(cc12)C(=O)CCC3 | -18.4% (active)
CCOCCNc1ccc(S(=O)(=O)c2ccc(N)cc2)cc1N | 110% (inactive)
CCCCSc1ncnc2c1ncn2C1CCCCO1 (stereo unspecified) | 108% (inactive)
CCNCCCn1c2c(c3ccc(Cl)cc3c1=O)C(=O)c1cc(OC)cnc1-2 | 8.78% (active)
COc1ccc2nc3ccccc3c(NCc3ccc(C)cc3)c2c1 | -40.6% (active)
C=CCOC(=O)C1=C(C)NC2=C(C(=O)CCC2)C1c1ccc(F)cc1 (stereo unspecified) | 103% (inactive)
O=C(O)C(CCc1ccccc1)NCc1ccccc1 (stereo unspecified) | 97.3% (inactive)
COc1ncnc2[nH]cc(CN3CCN(c4ccc(F)cc4)CC3)c12 | 116% (inactive)
O=S(=O)(Cc1ccc(Cl)cc1Cl)c1ccc(Cl)cc1 | 8.87% (active)
COc1ccc(-c2nc3ccccc3n3cccc23)cc1 | 120% (inactive)

Test system: DU-145 prostate
Test: as above
Conditions: 10 µM unless noted

Compound | growth
CCn1c(Cc2ccccc2Nc2c(Cl)cccc2Cl)nnc1SCC(=O)Nc1cccc(OC)c1 | 94% (inactive)
COc1ccc2nc(C)cc(Sc3nc4ccccc4s3)c2c1 | 37.3% (inactive)
COc1cnc2c(c1)C(=O)c1c-2n(CCCN2CCN(C)CC2)c(=O)c2cc(Cl)ccc12 | 33.1% (inactive)
c1cn2cc(-c3ccc4ncn(C5CCCCC5)c4c3)nc(-c3ccc4c(c3)ncn4C3CCCCC3)c2n1 | -59.1% (active)
CN1C(=O)N(C)C2C1NN=c1s/c(=C\c3ccc(C(F)(F)F)cc3)c(=O)n12 (stereo unspecified) | 9.33% (active)
CN1C(=O)N(C)C2C1NN=c1s/c(=C\c3ccsc3)c(=O)n12 (stereo unspecified) | 74.9% (inactive)
C/C(=N\Nc1ccc([N+](=O)[O-])cn1)c1ccc(N)cc1 | 116% (inactive)
COc1ccccc1/C=N\Nc1ccc([N+](=O)[O-])cn1 | 114% (inactive)
CCCCCCCCCCCCCCCCCC(=O)[O][Sn]([CH2]CCC)([CH2]CCC)[CH2]CCC | -100% (active)
C[C@H](NC(=O)c1snnc1C1CC1)c1c(F)cccc1Cl | 127% (inactive)
CC(C)c1cccc(C#N)c1 | 104% (inactive)
CN1C(=O)N(C)C2C1NN=c1s/c(=C\c3ccc(Br)cc3)c(=O)n12 (stereo unspecified) | 17.2% (inactive)
O=C1SCN(Cc2ccccc2)CN1Cc1ccccc1 | 95.4% (inactive)
C[N+](C)(C)CC(=O)N/N=C\c1ccco1 | 104% (inactive)
COc1cc(C2CC(c3ccc(Cl)cc3)=NN2C(C)=O)ccc1Oc1nc2c(c(=O)n(C)c(=O)n2C)n1C (stereo unspecified) | 65.2% (inactive)
CCN1CCN(Cc2ccc(NC(=O)Nc3ccc(-n4ccc5c(NC(=O)c6ccccc6)nccc54)cc3)cc2C(F)(F)F)CC1 | -58.6% (active)
Nc1nc(N)c2cc(NCc3ccc(Cl)c(Cl)c3)ccc2n1 | -94.8% (active)
O=c1oc2ccccc2cc1-c1cc(-c2ccc(-c3cc(-c4cc5ccccc5oc4=O)nc(-c4cc5ccccc5oc4=O)c3)cc2)cc(-c2cc3ccccc3oc2=O)n1 | 107% (inactive)
C=C1C(=O)O[C@H]2[C@H]1CC/C(COC(=O)N[C@@H](Cc1c[nH]c3ccccc13)C(=O)OC)=C\CC[C@@]1(C)O[C@@H]21 | 20.5% (inactive)

Compound | growth
COc1cc(OC)c(Cl)cc1N | 114% (inactive)
COC(=O)c1ccc2c(c1)nc(-c1cc3ccccc3[nH]c1=O)n2-c1cc(C(C)(C)C)[nH]n1 | 83.7% (inactive)
Fc1ccc(-c2nc(-c3ccc(-c4nc5ccc(F)cc5[nH]4)cc3)no2)cc1 | 39.4% (inactive)
CCCC(CCC)(C(N)=O)C(=O)O | 108% (inactive)
CNC(=O)OC1C(O[C@H]2C[C@H]3[C@@H]4CC=C5C[C@@H](O)CC[C@]5(C)[C@H]4CC[C@]3(C)[C@H]2[C@H](C)C(=O)CCC(C)C)OCC(O)C1OC1OCC(O)C(O)C1OC(=O)c1ccc(OC)cc1 (stereo partly specified) | 42% (inactive)
CC(=O)O[C@@H]1CC2C(C)(C)CCCC2(C)C2=C1C(=O)C(C(C)C)=CC2=O (stereo partly specified) | -19.2% (active)
CC(=O)Oc1c(Cl)c(Cl)c(Cl)c(Cl)c1Cl | 105% (inactive)
Oc1c(C(Nc2ccccc2Br)c2ccccc2)ccc2cccnc12 (stereo unspecified) | 28.8% (inactive)
O=C1C(Cl)=C(Nc2cccc3ccccc23)C(=O)c2ccccc21 | 111% (inactive)
Nc1c(C(=O)Nc2ccccc2)sc2nc3c(cc12)C(=O)CCC3 | 0.618% (active)
CCOCCNc1ccc(S(=O)(=O)c2ccc(N)cc2)cc1N | 119% (inactive)
CCCCSc1ncnc2c1ncn2C1CCCCO1 (stereo unspecified) | 121% (inactive)
CCNCCCn1c2c(c3ccc(Cl)cc3c1=O)C(=O)c1cc(OC)cnc1-2 | -97.4% (active)
COc1ccc2nc3ccccc3c(NCc3ccc(C)cc3)c2c1 | 21.6% (inactive)
C=CCOC(=O)C1=C(C)NC2=C(C(=O)CCC2)C1c1ccc(F)cc1 (stereo unspecified) | 113% (inactive)
O=C(O)C(CCc1ccccc1)NCc1ccccc1 (stereo unspecified) | 95.7% (inactive)
COc1ncnc2[nH]cc(CN3CCN(c4ccc(F)cc4)CC3)c12 | 116% (inactive)
O=S(=O)(Cc1ccc(Cl)cc1Cl)c1ccc(Cl)cc1 | 41% (inactive)
COc1ccc(-c2nc3ccccc3n3cccc23)cc1 | 119% (inactive)
